The results in this text go back to PubChem BioAssay (EPA / NIEHS).

Results filed as inconclusive are left out. Activity calls are given as the source filed them. How the source made its calls, unless noted: active means hit-call score of the fitted dose curve at least 0.9, where 1 is the maximum; inactive means score below 0.9.

Assay [1] concerns the target Paired box protein Pax-6 (Homo sapiens) (UniProt P26367). In words: ATG_Pax6_CIS: Attagene CIS-FACTORIAL HepG2 Assay for human Paired Box 6 (PAX6) (AID 2282956). As to conditions: HepG2 CIS-FACTORIAL PAX6 reporter transcription, RNA readout; actives raise or lower the signal. The method, boiled down:
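HepG2 cells transiently transfected with multiplexed cis-promoter reporter units (endogenous TF activity) were dosed for 24 h. Reporter mRNA was quantified by RT-PCR, 6-FAM labeling, HpaI digestion and capillary electrophoresis; bidirectional fitting versus DMSO baseline.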

Assay [2] can be described thus: ATG_RORE_CIS: Attagene CIS-FACTORIAL HepG2 Assay for human RAR-related Orphan Receptor Element (RORE) (AID 2282959). As to conditions: HepG2 Attagene cis-factorial RORE reporter, mRNA; actives raise or lower the signal. The method, boiled down: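 Readout: fluorescent reporter mRNA by RT-PCR plus capillary electrophoresis, 24 h after dosing transfected HepG2 cells. Endogenous transcription factor activity on a cis promoter element is measured. Gain or loss of signal fitted against DMSO.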

Assay [3] can be described thus: ATG_Sox_CIS: Attagene CIS-FACTORIAL HepG2 Assay for human SRY-box transcription factor (SOX) (AID 2282960). The note with it: HepG2 Attagene cis-factorial SOX reporter, mRNA; actives raise or lower the signal. In short, it runs like this:
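Read-out: fluorescent RT-PCR products of SOX1-linked reporter transcripts resolved by capillary electrophoresis, fitted bidirectionally against DMSO. Transiently transfected HepG2 cells, 24 h after chemical exposure, endogenous transcription factor activity.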

Assay [4] has as its target Transcription factor Sp1 (Homo sapiens) (UniProt P08047). Kind of assay: ATG_Sp1_CIS: Attagene CIS-FACTORIAL HepG2 Assay for human Specificity Protein 1 (Sp1) (AID 2282961). As to conditions: HepG2 Sp1 cis-reporter transcription, actives raise or lower the signal. The method, boiled down:
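Read-out: fluorescence of 6-FAM-labeled, HpaI-digested RT-PCR products separated by capillary electrophoresis. HepG2 cells carried transfected cis-element reporter units and were exposed to chemicals for 24 h; gain or loss of signal fitted relative to DMSO.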

Assay [5] is described as follows: ATG_SREBP_CIS: Attagene CIS-FACTORIAL HepG2 Assay for human Sterol Regulatory Element Binding (SREBP) (AID 2282962). As to conditions: HepG2 Attagene cis-factorial SREBP reporter, mRNA; actives raise or lower the signal. In short, it runs like this:
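HepG2 cells transiently transfected with multiplexed cis-element reporter units report endogenous transcription factor activity. After 24 h of chemical exposure, reporter mRNA was quantified by RT-PCR, 6-FAM labelling, HpaI digestion and capillary electrophoresis; bidirectional fits used DMSO as baseline.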

Assay [6] deals with Signal transducer and activator of transcription 3 (Homo sapiens) (UniProt P40763). In words: ATG_STAT3_CIS: Attagene CIS-FACTORIAL HepG2 Assay for human Signal Transducer and Activator of Transcription 3 (STAT3) (AID 2282963). The note with it: HepG2, Attagene cis-factorial STAT3 reporter transcription; actives raise or lower the signal. The method, boiled down:
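Values derive from bidirectional fits relative to DMSO of reporter mRNA levels, measured by RT-PCR with capillary electrophoresis, in HepG2 cells carrying transiently transfected cis-regulated reporter units and exposed 24 h.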

The nature of assay [7]: ATG_TA_CIS: Attagene CIS-FACTORIAL HepG2 Assay for human TA Basal Promoter (AID 2282964). The note with it: HepG2 Attagene CIS-factorial TA basal promoter reporter; actives raise or lower the signal. In short, it runs like this: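 Read-out: fluorescent reporter-transcript fragments resolved by capillary electrophoresis after RT-PCR and HpaI digestion. Source: HepG2 cells carrying transiently transfected multi-reporter cis constructs, treated 24 h. Endpoint fitted bidirectionally relative to DMSO.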

A short description of assay [8]: ATG_TCF_b_cat_CIS: Attagene CIS-FACTORIAL HepG2 Assay for human T-Cell-Factor with beta-catenin (TCF/b-cat) (AID 2282965). The note with it: HepG2 TCF/beta-catenin cis-reporter transcription, actives raise or lower the signal. In short, it runs like this: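 HepG2, transient MRTU transfection, cis-element-driven reporters (endogenous TFs). 24 h compound exposure. Readout: reporter mRNA by RT-PCR + 6-FAM primer extension, HpaI digest, capillary electrophoresis. Gain/loss fit vs DMSO baseline.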

Assay [9] can be described thus: ATG_TGFb_CIS: Attagene CIS-FACTORIAL HepG2 Assay for human Transforming Growth Factor (TGF) (AID 2282967). The note with it: HepG2 Attagene CIS TGFb reporter, mRNA transcription; actives raise or lower the signal. The method, boiled down: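 Transient MRTU transfection of HepG2 (FuGene 6). Dose 24 h. TriZol RNA, oligo(dT) RT, PCR, 6-FAM primer extension, HpaI cut, CE. Bidirectional fit, DMSO = baseline.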

Assay [10] can be described thus: ATG_VDRE_CIS: Attagene CIS-FACTORIAL HepG2 Assay for human Vitamin D Receptor Element (VDRE) (AID 2282968). The note with it: HepG2 VDRE cis-reporter transcription, actives raise or lower the signal. The method, boiled down:
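Cell-based multiplexed reporter format in human liver HepG2 cells, 24 h post-dose. Fluorescence from capillary electrophoresis of reporter cDNA gives the signal, with DMSO as negative control and baseline.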

Assay [11] concerns the target Nuclear receptor subfamily 1 group I member 3 (Homo sapiens) (UniProt Q14994). In words: ATG_CAR_TRANS: Attagene TRANS-FACTORIAL HepG2 Assay for human Constitutive Androstane Receptor (CAR) (AID 2282969; active means hit-call score of the fitted dose curve at least 0.9, where 1 is the maximum;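 further: activators raise reporter mRNA above DMSO so AC50 marks induction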). As to conditions: HepG2 Attagene TRANS-FACTORIAL CAR reporter. In short, it runs like this: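 HepG2 cells transiently transfected with GAL4-UAS reporter units; TRANS format reads activity of exogenous chimeric NR-Gal4 protein. After 24 h dosing, reporter mRNA quantified by RT-PCR, 6-FAM labelling and capillary electrophoresis; gain of signal fitted against DMSO.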

Assay [12] concerns the target Estrogen receptor (Homo sapiens) (UniProt P03372). Kind of assay: ATG_ERa_TRANS: Attagene TRANS-FACTORIAL HepG2 Assay for human Estrogen Receptor alpha (ERa) (AID 2282970; active means hit-call score of the fitted dose curve at least 0.9, where 1 is the maximum). The note with it: HepG2 Attagene TRANS ERa GAL4 reporter, mRNA. The method, boiled down: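 Human liver HepG2, transient transfection of multiple GAL4-UAS reporter units; TRANS format (exogenous NR-Gal4 chimera). 24 h dosing. Readout: reporter mRNA, RT-PCR, 6-FAM primer extension, HpaI digest, capillary electrophoresis. Positive direction vs DMSO.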

The target in assay [13] is Steroid hormone receptor ERR1 (Homo sapiens) (UniProt P11474). In words: ATG_ERRa_TRANS: Attagene TRANS-FACTORIAL HepG2 Assay for human Estrogen-Related Receptor alpha (ERRa) (AID 2282971; active means hit-call score of the fitted dose curve at least 0.9, where 1 is the maximum). The note with it: HepG2 Attagene TRANS reporter, ERRa transactivation. The method, boiled down: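 Reporter transcript induction was quantified by RT-PCR and capillary electrophoresis of FAM-labelled, HpaI-cut products after 24 h treatment of HepG2 cells carrying transiently transfected GAL4-UAS reporter units and an exogenous ERRa-Gal4 fusion; activity scored as increase over DMSO.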

Assay [14] is described as follows: ATG_M_19_TRANS: Attagene TRANS-FACTORIAL HepG2 Assay for M19 Transcription Factor (Internal Marker) (AID 2282974; active means hit-call score of the fitted dose curve at least 0.9, where 1 is the maximum). The note with it: HepG2 Attagene TRANS-FACTORIAL M19 internal marker reporter. In short, it runs like this:
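24 h chemical exposure of transiently transfected HepG2 (MRTU library). RNA → oligo(dT) RT → PCR → 6-FAM labelling → HpaI cut → CE fluorescence. Positive-direction fit vs DMSO baseline; background internal-marker readout.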

Assay [15] can be described thus: ATG_GAL4_TRANS: Attagene TRANS-FACTORIAL HepG2 Assay for GAL4 (Internal Marker) (AID 2282976; active means hit-call score of the fitted dose curve at least 0.9, where 1 is the maximum). As to conditions: HepG2 Attagene TRANS GAL4 internal marker reporter. The method, boiled down: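 First, HepG2 cells were transfected with reporter units under GAL4-UAS control. Next, they were treated with chemical for 24 h. Finally, RNA was reverse-transcribed, PCR-amplified, FAM-labelled and resolved by capillary electrophoresis, with induction scored against DMSO.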

Assay [16] can be described thus: ATG_PPRE_CIS: Attagene CIS-FACTORIAL HepG2 Assay for human Peroxisome Proliferator-activated Response Element (PPRE) (AID 2282958). The note with it: HepG2 PPRE cis-element reporter, Attagene transcription factor profiling; actives raise or lower the signal. In short, it runs like this:
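Read-out: fluorescent reporter mRNA fragments resolved by capillary electrophoresis after RT-PCR. HepG2 cells carried transiently transfected PPRE-driven cis reporter constructs and were dosed for 24 h; gain or loss of signal fitted relative to DMSO.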

The nature of assay [17]: ATG_TAL_CIS: Attagene CIS-FACTORIAL HepG2 Assay for human TAL Basal Promoter (AID 2282966).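 Further: background control endpoint measuring basal TAL promoter reporter mRNA not a specific factor.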 The note with it: HepG2 Attagene cis-factorial TAL promoter reporter; actives raise or lower the signal. The method, boiled down: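 Fluorescence of labelled reporter cDNA fragments, resolved by capillary electrophoresis, gave the readout. Human HepG2 liver cells carried transiently transfected cis-element reporter units and were treated for 24 hours; activity was fitted bidirectionally against DMSO.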

Assay [18] concerns the target X-box-binding protein 1 (Homo sapiens) (UniProt P17861). In words: ATG_Xbp1_CIS: Attagene CIS-FACTORIAL HepG2 Assay for human X-box Binding Protein 1 (XBP1) (AID 2282972). The note with it: HepG2 XBP1 cis-element reporter, Attagene multiplex; actives raise or lower the signal. The method, boiled down: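 HepG2 cells transiently transfected with cis-regulated multiple reporter transcription units; endogenous transcription factor activity measured 24 hours after chemical dosing. Reporter mRNA quantified by RT-PCR, 6-FAM primer extension, HpaI digestion and capillary electrophoresis; bidirectional fitting versus DMSO.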

For assay [19], the target named is Estrogen-related receptor gamma (Homo sapiens) (UniProt P62508). Kind of assay: ATG_ERRg_TRANS: Attagene TRANS-FACTORIAL HepG2 Assay for human Estrogen-Related Receptor gamma (ERRg) (AID 2282977; active means hit-call score of the fitted dose curve at least 0.9, where 1 is the maximum;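 further: hits increase reporter signal over DMSO so potencies reflect activators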). As to conditions: HepG2 Attagene TRANS reporter, ERRg transactivation. In short, it runs like this:
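Transient HepG2 transfectants, 24 h compound exposure, GAL4-UAS reporter mRNA by RT-PCR/6-FAM labelling/capillary electrophoresis; positive direction vs DMSO.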

X-box-binding protein 1 (Homo sapiens), sequence (P17861 whole entry, looked up): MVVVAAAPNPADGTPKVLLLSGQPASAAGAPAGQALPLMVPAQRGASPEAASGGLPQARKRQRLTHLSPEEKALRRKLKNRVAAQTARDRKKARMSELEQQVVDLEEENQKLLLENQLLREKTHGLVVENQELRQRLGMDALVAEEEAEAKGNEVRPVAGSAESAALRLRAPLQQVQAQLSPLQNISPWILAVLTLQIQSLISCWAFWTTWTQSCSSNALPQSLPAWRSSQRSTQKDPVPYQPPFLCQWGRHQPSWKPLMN
Estrogen-related receptor gamma (Homo sapiens), sequence (P62508 whole entry, looked up, the tested form may be a part): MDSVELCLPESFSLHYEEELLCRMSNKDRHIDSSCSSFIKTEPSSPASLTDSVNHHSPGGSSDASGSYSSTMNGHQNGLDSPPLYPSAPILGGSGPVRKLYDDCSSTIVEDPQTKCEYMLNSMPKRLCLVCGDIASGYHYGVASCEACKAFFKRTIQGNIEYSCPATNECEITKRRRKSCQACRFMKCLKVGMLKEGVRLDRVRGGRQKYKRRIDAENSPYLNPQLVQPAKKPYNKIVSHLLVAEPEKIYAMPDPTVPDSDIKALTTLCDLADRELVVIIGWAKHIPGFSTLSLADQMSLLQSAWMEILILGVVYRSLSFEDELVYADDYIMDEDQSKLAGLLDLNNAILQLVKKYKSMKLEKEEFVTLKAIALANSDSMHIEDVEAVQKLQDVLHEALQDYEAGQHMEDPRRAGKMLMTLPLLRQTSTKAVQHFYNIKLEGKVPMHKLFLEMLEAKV
Transcription factor Sp1 (Homo sapiens), sequence (P08047 whole entry, looked up): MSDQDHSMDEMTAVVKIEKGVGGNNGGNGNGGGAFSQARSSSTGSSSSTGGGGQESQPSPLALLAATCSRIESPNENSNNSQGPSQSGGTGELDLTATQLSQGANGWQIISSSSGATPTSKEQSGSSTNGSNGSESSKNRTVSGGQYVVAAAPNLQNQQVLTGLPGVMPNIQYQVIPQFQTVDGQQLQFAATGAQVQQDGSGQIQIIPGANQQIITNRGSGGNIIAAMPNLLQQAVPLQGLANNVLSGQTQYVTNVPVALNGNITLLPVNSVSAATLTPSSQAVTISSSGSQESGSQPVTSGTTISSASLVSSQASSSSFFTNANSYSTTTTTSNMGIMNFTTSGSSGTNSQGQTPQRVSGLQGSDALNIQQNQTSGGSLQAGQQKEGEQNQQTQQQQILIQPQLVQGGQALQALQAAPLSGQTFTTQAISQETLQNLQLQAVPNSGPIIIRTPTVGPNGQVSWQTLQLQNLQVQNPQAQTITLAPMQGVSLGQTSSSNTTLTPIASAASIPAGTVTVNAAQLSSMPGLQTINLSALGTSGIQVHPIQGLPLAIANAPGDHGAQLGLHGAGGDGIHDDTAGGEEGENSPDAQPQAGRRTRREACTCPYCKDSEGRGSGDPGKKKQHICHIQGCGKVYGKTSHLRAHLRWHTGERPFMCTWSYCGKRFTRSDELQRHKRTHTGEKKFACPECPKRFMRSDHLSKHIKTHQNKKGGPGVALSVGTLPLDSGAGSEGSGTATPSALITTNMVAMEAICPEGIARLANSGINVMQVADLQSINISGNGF
Estrogen receptor (Homo sapiens), sequence (P03372 whole entry, looked up, the tested form may be a part): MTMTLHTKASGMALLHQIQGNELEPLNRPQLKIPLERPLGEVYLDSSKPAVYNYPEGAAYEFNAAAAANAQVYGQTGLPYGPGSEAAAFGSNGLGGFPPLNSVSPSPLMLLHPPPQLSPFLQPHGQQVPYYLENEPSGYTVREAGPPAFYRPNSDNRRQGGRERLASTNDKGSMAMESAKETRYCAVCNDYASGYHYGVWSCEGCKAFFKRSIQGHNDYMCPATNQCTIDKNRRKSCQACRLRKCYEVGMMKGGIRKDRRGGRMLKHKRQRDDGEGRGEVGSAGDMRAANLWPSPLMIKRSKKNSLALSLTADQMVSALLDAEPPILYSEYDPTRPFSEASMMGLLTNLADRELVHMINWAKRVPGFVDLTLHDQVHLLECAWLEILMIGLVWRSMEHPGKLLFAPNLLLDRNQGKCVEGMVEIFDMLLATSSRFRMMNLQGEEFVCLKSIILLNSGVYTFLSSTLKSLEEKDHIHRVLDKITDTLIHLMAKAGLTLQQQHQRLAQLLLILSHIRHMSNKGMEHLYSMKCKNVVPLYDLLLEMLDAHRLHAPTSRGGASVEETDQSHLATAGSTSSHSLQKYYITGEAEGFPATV
Steroid hormone receptor ERR1 (Homo sapiens), sequence (P11474 whole entry, looked up, the tested form may be a part): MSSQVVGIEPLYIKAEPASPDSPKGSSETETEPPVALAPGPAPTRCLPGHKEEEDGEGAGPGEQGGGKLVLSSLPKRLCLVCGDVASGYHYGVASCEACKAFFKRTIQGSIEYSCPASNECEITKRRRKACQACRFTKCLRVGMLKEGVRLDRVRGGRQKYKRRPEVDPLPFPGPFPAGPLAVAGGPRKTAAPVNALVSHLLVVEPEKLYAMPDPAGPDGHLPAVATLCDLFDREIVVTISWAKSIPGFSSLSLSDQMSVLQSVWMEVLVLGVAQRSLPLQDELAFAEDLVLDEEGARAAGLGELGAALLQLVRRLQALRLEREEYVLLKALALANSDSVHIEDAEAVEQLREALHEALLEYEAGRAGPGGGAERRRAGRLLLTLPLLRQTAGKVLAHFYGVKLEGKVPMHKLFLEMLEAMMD
Signal transducer and activator of transcription 3 (Homo sapiens), sequence (P40763 whole entry, looked up): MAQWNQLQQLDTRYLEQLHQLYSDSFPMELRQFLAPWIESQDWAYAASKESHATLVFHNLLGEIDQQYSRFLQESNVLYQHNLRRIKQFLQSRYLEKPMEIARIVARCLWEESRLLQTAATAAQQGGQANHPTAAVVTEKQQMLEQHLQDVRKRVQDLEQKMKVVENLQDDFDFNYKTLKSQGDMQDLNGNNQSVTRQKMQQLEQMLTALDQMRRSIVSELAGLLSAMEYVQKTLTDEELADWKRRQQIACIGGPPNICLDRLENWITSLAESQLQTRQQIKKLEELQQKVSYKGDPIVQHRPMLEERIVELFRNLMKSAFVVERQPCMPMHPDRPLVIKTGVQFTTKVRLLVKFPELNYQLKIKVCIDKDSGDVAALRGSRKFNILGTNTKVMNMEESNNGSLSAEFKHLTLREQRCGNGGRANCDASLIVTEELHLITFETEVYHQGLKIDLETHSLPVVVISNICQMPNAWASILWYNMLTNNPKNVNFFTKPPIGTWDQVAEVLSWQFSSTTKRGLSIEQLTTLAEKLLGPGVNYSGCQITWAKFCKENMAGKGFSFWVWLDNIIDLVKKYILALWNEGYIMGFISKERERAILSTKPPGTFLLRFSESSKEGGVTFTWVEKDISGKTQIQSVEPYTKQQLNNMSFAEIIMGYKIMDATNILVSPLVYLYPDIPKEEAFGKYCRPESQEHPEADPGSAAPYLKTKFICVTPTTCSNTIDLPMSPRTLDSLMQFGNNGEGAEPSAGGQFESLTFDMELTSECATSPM
Paired box protein Pax-6 (Homo sapiens), sequence (P26367 whole entry, looked up): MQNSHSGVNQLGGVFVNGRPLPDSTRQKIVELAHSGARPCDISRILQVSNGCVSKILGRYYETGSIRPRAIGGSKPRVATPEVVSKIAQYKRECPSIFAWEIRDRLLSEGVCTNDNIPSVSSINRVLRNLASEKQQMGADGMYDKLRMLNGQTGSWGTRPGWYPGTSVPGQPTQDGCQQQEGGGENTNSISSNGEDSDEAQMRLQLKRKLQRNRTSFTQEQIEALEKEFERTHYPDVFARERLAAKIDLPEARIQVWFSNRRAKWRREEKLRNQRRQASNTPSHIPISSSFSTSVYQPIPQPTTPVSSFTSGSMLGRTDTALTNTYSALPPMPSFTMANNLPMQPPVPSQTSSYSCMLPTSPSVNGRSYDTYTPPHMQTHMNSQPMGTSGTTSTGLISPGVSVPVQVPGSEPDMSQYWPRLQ
Nuclear receptor subfamily 1 group I member 3 (Homo sapiens), sequence (Q14994 whole entry, looked up, the tested form may be a part): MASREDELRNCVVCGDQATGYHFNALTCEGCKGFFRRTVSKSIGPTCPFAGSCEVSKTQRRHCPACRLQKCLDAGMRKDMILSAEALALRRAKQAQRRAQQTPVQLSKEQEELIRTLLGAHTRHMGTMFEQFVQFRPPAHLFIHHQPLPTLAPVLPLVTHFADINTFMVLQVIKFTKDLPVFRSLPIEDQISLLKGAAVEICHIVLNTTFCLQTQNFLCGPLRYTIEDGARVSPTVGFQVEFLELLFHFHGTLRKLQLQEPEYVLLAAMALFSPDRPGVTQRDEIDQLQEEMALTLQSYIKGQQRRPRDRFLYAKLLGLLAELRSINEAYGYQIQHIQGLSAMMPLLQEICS

The term AC50 denotes the concentration giving half of the maximal activity seen. For the molecule `CCOC(=O)N1CCC(=C2c3ccc(Cl)cc3CCc3cccnc32)CC1`, the AC50 in assay [1] was 7.79 µM (active); in assay [2], 3.42 µM (active); in assay [7] it was 7.49 µM (active); in assay [8], 8.07 µM (active); in [10], 1.37 µM (active). The result in [3], in assay [4], in assay [5], in [6], in assay [9] and in [11] was inactive. Moreover, the result in assay [12], in assay [13], in assay [14] and in [15] was inactive.
Take `CCCCC/C=C\C/C=C\CCCCCCCC(=O)OC`: the AC50 was 73.3 µM (active) in assay [1] and 100 µM (active) in assay [7]. In addition, the molecule was called inactive in assay [16], in assay [2], in assay [3], in [4], in assay [5] and in assay [6]. For the same molecule, the result in assay [8], in assay [17], in [9] and in [11] was inactive.
As for `CCCCCC/C=C/C=O`, the result in assay [1], in [2], in [3], in assay [4], in assay [5] and in assay [6] was inactive. For the same molecule, the molecule was classed as inactive in assay [7], in assay [8], in assay [17], in assay [9], in [13] and in assay [18]. In addition, the molecule was called inactive in assay [14], in [15] and in [19]. The AC50 in assay [16] was 15 µM (active).
Turning to `CCCCCCC(O)CO` (stereo not given), the call in assay [1], in assay [16], in assay [2], in assay [3], in [4] and in assay [5] was inactive. Moreover, the molecule was called inactive in assay [6], in assay [7], in [8], in [17], in assay [9] and in assay [18].
Take `CC(=O)OCC(=O)[C@@]12N=C(C)O[C@@H]1C[C@H]1[C@@H]3CCC4=CC(=O)C=C[C@]4(C)[C@H]3[C@@H](O)C[C@@]12C`: the outcome in [1], in assay [16], in [2], in assay [3], in assay [4] and in [5] was inactive. The molecule was called inactive in assay [6], in [7], in assay [8], in assay [17], in assay [9] and in assay [12]. Also, the outcome in assay [14] and in assay [15] was inactive. In addition, the half-maximal activity concentration (AC50) in [10] is 25 µM (active).
Take `Cc1ccc([N+](=O)[O-])cc1S(=O)(=O)O`: the molecule was classed as inactive in assay [1], in [16], in assay [2], in [5], in assay [6] and in [7]. Also, the outcome in assay [8], in assay [17], in [9], in assay [12], in assay [18] and in assay [14] was inactive. Also, the values for the concentration at half-maximal activity (AC50) in assay [3] and in [4] were 180 µM (active) and 156 µM (active), respectively.
On to `CCC(CO)CO`, for which the call in [1], in assay [16], in assay [2], in assay [3], in assay [5] and in assay [6] was inactive. Also, the result in assay [7], in assay [8], in assay [9], in assay [10], in [12] and in [18] was inactive. Also, the call in assay [14] and in assay [15] was inactive.
Consider `O=C1CCCC1`, for which the outcome in assay [1], in assay [2], in [3], in assay [7], in assay [8] and in assay [17] was inactive. Besides, the molecule was called inactive in assay [10], in assay [13], in assay [18], in assay [14], in assay [15] and in assay [19].
Regarding `S=C(NC1CCCCC1)NC1CCCCC1`, the molecule was called inactive in assay [1], in assay [16], in assay [2], in assay [3], in assay [4] and in [5]. The result in assay [6], in [7], in [8], in assay [9], in assay [10] and in assay [12] was inactive. For the same molecule, the outcome in [18], in assay [14] and in assay [19] was inactive.
